Screening results as filed in PubChem BioAssay.
A selection: hits, their analogues and other compounds. The true share with any hit is near 1.8%.
aDG glyco up = increases alpha dystroglycan glycosylation; Pro5-aDG cells, alpha-DG glycosylation AlphaScreen (IIH6); 0% Pro5, 100% B10-LARGE cell signal; activation, % at 10 µM; 0.22% of 360,000 active; AID 624168;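 active = activation of at least 8% versus controls, or a plate z-score of at least 8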;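 note: Pro5 are CHO cells carrying HIG-tagged alpha-DG that lacks glycosylation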
AI-2 QS mod = modulates the Vibrio harveyi AI-2 quorum sensing system; Vibrio harveyi JMH597 AI-2 luminescence/OD600 ratio, 9 h; stronger effect = lower value; strain lacks LuxN and CqsS sensors; 0 = neutral-control median; 0.4% of 300,000 active; activity change, % at 7.5 µM; AID 2094; in the data active = activity change below about -75%, passing the limit was not always enough;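 note: luminescence divided by OD600 gain over 9 h not by final OD600 alone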
Bfl-1 A1 inh = inhibitors of the anti-apoptotic protein A1, read as caspase activation. MEF A1-2A-BIM cells, Caspase-Glo 3/7 luminescence, 3 h; percent of clofoctol response, vehicle zero. 0.066% of 330,000 active. AID 2462. caspase activation, % (concentration not given with the values);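 active = over half of replicate activation scores above 10%, or exactly half above 10 with the replicate mean above 10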
ARNT-TACC3 inh = ARNT/TACC3 interaction disruption. AlphaScreen His-ARNT PAS-B/GST-TACC3 binding, luminescence; TACC3 fragment carries E629A point mutation. inhibition, % at 9.99 µM. 0.66% of 390,000 active. AID 623870;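 active = mean inhibition of replicates at least 50% and at least half of replicates each reaching 50%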;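 note: 0% = complete ARNT plus TACC3 wells and 100% = ARNT alone without TACC3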
SUMO Mot1 rescue = blocks SUMOylation pathway, rescuing yeast Mot1-301 growth; S. cerevisiae Mot1-301 growth rescue, ATP luminescence, 38.5C; percent above DMSO median, 100 means doubled; growth rescue, % at 18.8 µM; 1% of 320,000 active; AID 2716;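 active = every valid replicate shows activation above 250% relative to neutral control wells; inactive = the rest, any valid replicate at or below 250%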;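 note: OY570 slx delta 5 strain wells were the positive control but not used for scaling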
Numbers without * were called inactive.

O=C(COC(=O)c1n[nH]c2ccccc12)c1cccc(Br)c1 was read as aDG glyco up 0.1, AI-2 QS mod -92.2*, Bfl-1 A1 inh 0.1, ARNT-TACC3 inh 2.3 and SUMO Mot1 rescue 16.1.
Screening Cc1cc(NC(=O)c2cccc3ccccc23)cc(C)c1OCC(=O)N1CCOCC1 returned aDG glyco up 0.7, AI-2 QS mod 5.7, Bfl-1 A1 inh 0.1, ARNT-TACC3 inh -3.5 and SUMO Mot1 rescue -8.0.
`CCC(=O)Nc1ccc(F)c(Cl)c1` gave aDG glyco up 0.0, AI-2 QS mod 3.7, Bfl-1 A1 inh -0.1, ARNT-TACC3 inh -2.9 and SUMO Mot1 rescue -0.4.
O=c1oc2ccccc2c(O)c1Sc1c(O)c2ccccc2oc1=O was read as aDG glyco up 0.1 and ARNT-TACC3 inh 75.9*.
`c1ccc(-c2nc3c(ccc4ccccc43)[nH]2)nc1` gave aDG glyco up 1.4, AI-2 QS mod 52.6, Bfl-1 A1 inh -5.8, ARNT-TACC3 inh 56.8* and SUMO Mot1 rescue -14.1.
`O=C(NC(C(=O)N/N=C/c1cc([N+](=O)[O-])ccc1O)c1n[nH]c(=O)c2ccccc12)c1ccccc1` (stereo unspecified) gave aDG glyco up -0.1, AI-2 QS mod 18.9, Bfl-1 A1 inh -0.1, ARNT-TACC3 inh 67.5* and SUMO Mot1 rescue -9.8.
CCNc1cc2n(c(=O)n1)CCc1cc(OC)c(OC)cc1-2 was read as aDG glyco up -0.1, AI-2 QS mod 31.3, Bfl-1 A1 inh 0.1, ARNT-TACC3 inh 26.2 and SUMO Mot1 rescue 53.9.
Screening O=C(NCc1ccc(Cl)cc1)C1CCN(S(=O)(=O)c2cccnc2)CC1 returned aDG glyco up -0.2, AI-2 QS mod -79.1*, Bfl-1 A1 inh 1.0, ARNT-TACC3 inh -6.5 and SUMO Mot1 rescue -3.3.
Cc1noc(C)c1S(=O)(=O)Nc1ccc2c(c1)CC(=O)N([C@H](C)CO)C[C@H](C)[C@@H](CN(C)S(C)(=O)=O)O2 was read as ARNT-TACC3 inh 3.5.
For O=C(CSc1nc(=O)n2ccccc2n1)N1CCCCCC1 the results were aDG glyco up -0.2, AI-2 QS mod 21.0, Bfl-1 A1 inh -0.5, ARNT-TACC3 inh -2.8 and SUMO Mot1 rescue 5.6.
`CCCCOc1ccc(C(=O)Oc2cc(C)[nH]c(=O)c2[N+](=O)[O-])cc1` gave aDG glyco up -0.4, AI-2 QS mod 37.0, Bfl-1 A1 inh 0.2, ARNT-TACC3 inh 46.1* and SUMO Mot1 rescue -7.9.
For CCCc1cc(=O)[nH]c(SCC(=O)CSc2nc(CCC)cc(=O)[nH]2)n1 the results were aDG glyco up -0.1, AI-2 QS mod 3.9, Bfl-1 A1 inh -0.8, ARNT-TACC3 inh -1.9 and SUMO Mot1 rescue -20.5.
`Cn1c(=O)c2c(nc(N3CCCCCC3)n2CCSc2nc3ccccc3o2)n(C)c1=O` gave aDG glyco up -0.1, AI-2 QS mod -5.2, ARNT-TACC3 inh -7.2 and SUMO Mot1 rescue 422.6*.
For CC(=NNC(N)=O)C1=C(O)C(C(C)C)NC1=O (stereo unspecified) the results were aDG glyco up 0.0 and ARNT-TACC3 inh 59.8*.
CC1(C)C=C2C(=NN(c3ccccc3)C(N)=C2C#N)CO1 was read as aDG glyco up 0.0, AI-2 QS mod 38.7, Bfl-1 A1 inh 1.0, ARNT-TACC3 inh 46.0* and SUMO Mot1 rescue -27.5.
For Cc1nn(CC(=O)N(C)C2CCS(=O)(=O)C2)c(C)c1[N+](=O)[O-] (stereo unspecified) the results were aDG glyco up -0.1, AI-2 QS mod 12.0, Bfl-1 A1 inh -0.2, ARNT-TACC3 inh -3.0 and SUMO Mot1 rescue -3.8.
For CC12CCC(=O)N1C(C(=O)Nc1ccc(S(=O)(=O)N3CCCCC3)cc1)CS2 (stereo unspecified) the results were aDG glyco up 0.0, AI-2 QS mod -32.6, Bfl-1 A1 inh 1.1, ARNT-TACC3 inh -2.1 and SUMO Mot1 rescue -9.1.
Screening COc1ccccc1NS(=O)(=O)c1ccc(OC)c(OC)c1 returned aDG glyco up 0.3, AI-2 QS mod 5.2, Bfl-1 A1 inh 0.3, ARNT-TACC3 inh 4.5 and SUMO Mot1 rescue -1.0.
`Cc1cc(OCC(=O)C(C)(C)C)c2c(-c3ccccc3)cc(=O)oc2c1` gave aDG glyco up 0.0, AI-2 QS mod 19.1, Bfl-1 A1 inh 0.2, ARNT-TACC3 inh 0.0 and SUMO Mot1 rescue 297.0*.
For C=CCNC(=S)NNC(=O)C(CCCC)CC(C)O (stereo unspecified) the results were aDG glyco up 4.9, AI-2 QS mod 0.9, Bfl-1 A1 inh 1.2, ARNT-TACC3 inh -4.1 and SUMO Mot1 rescue 3.8.
For Cc1cc(Nc2ccc(Br)cc2)n2nc(C)nc2n1 the results were aDG glyco up 0.4, AI-2 QS mod 17.9, Bfl-1 A1 inh 0.6, ARNT-TACC3 inh 11.0* and SUMO Mot1 rescue -4.1.
Screening CCCC(O)(c1ccc(Cl)cc1)C(CN1CCOCC1)c1ccccc1 (stereo unspecified) returned aDG glyco up 0.1, AI-2 QS mod 10.5 and ARNT-TACC3 inh 45.7*.
CN1CCC(N2CCN(C3CN(CCc4ccccc4)S(=O)(=O)C3)CC2)CC1 (stereo unspecified) was read as aDG glyco up 0.0.
For COc1ccc(CN2C(=NC(=O)COc3ccccc3)SC3CS(=O)(=O)CC32)cc1 (stereo unspecified) the results were aDG glyco up -0.7, AI-2 QS mod 3.8, Bfl-1 A1 inh 0.6, ARNT-TACC3 inh -5.6 and SUMO Mot1 rescue -6.3.
For COC1(OC)N=C(N)C2(C#N)C(c3ccccc3)NC(C)=CC12C#N (stereo unspecified) the results were aDG glyco up -0.3, AI-2 QS mod 18.2, Bfl-1 A1 inh -0.6, ARNT-TACC3 inh 57.2* and SUMO Mot1 rescue 134.5.
Screening Cc1cc(NS(=O)(=O)c2ccccc2)c(C)c(Cl)c1O returned aDG glyco up 16.2*, AI-2 QS mod 11.0, Bfl-1 A1 inh 0.3, ARNT-TACC3 inh -1.8 and SUMO Mot1 rescue 59.6.
For CCCCC(=O)N/N=C/c1ccc(Sc2cccc3cccnc23)o1 the results were aDG glyco up 1.2, AI-2 QS mod 16.5, Bfl-1 A1 inh 0.4, ARNT-TACC3 inh 54.2* and SUMO Mot1 rescue -14.5.
Screening CN1C(=O)c2cc(NC(=O)c3ccc(F)cc3)ccc2OC[C@@H]2O[C@H](CC(=O)NCC3CCCCC3)CC[C@H]21 returned ARNT-TACC3 inh -12.9.
For C[C@@H]1CN([C@@H](C)CO)C(=O)Cc2cc(NC(=O)c3ccncc3)ccc2O[C@H]1CN(C)Cc1ccc(Cl)c(Cl)c1 the results were ARNT-TACC3 inh 47.8*.
Nn1c(SCc2ccc(Br)cc2)nnc1-c1ccccn1 was read as aDG glyco up -0.3, AI-2 QS mod -54.0, Bfl-1 A1 inh -1.8, ARNT-TACC3 inh 44.0 and SUMO Mot1 rescue -1.9.
CCc1ccc(NC(=O)c2ccnc(C(C)(C)C)c2)cc1 was read as aDG glyco up -0.2, AI-2 QS mod 22.0, Bfl-1 A1 inh 0.3, ARNT-TACC3 inh -1.9 and SUMO Mot1 rescue -18.2.
For CCC(Sc1nc2ccsc2c(=O)n1CCC(=O)O)C(=O)Nc1ccc(Cl)cc1 (stereo unspecified) the results were aDG glyco up 0.0.
